# Assay outcomes from PubChem BioAssay.
# In the library only some 2.4% were active in any assay of this set; here they are far more common.
# ANO1 block – mouse TMEM16A channel inhibition, primary screen. Q8BHY3. HEK293 TMEM16A/YFP iodide influx fluorescence, ionomycin. normalized B-score (activity score, 25-100; higher = stronger inhibition) at 10 µM. 310,000 compounds, 1.2% hits. AID 588511;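 active = ratio plate-corrected score three or more library SD toward inhibition, starting fluorescence score within five deviations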;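 note: score derived from kinetic fluorescence span divided by baseline fluorescence per well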
# ANO1 activ – activates or potentiates the mouse TMEM16A chloride channel | Q8BHY3 | HEK293 TMEM16A/YFP-H148Q/I152L, iodide quench fluorescence; active compounds read low | B-score at 10 µM | 340,000 compounds, 0.3% hits | AID 623877;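 active = fluorescence-ratio B-score plate-corrected deviation score at least 3 library SD below zero, with starting fluorescence score within 5 deviations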;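 note: channel opened by trigger with iodide after compound preincubation; score built on the fluorescence ratio of max minus min over baseline; more negative score means more quench and so TMEM16A activation or potentiation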
# CHT block – inhibitors of human choline transporter CHT | Q9GZV3 | CHT-expressing cells, membrane potential dye, choline response; active compounds read low | B-score at 10 µM | 310,000 compounds, 0.86% hits | AID 488975;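 active = B-score over 3 SD under the library average, and starting fluorescence ratio not unusually high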;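 note: choline stimulus applied at its EC90 after an EC20 pre-addition; B-score computed on integrated fluorescence ratio after choline addition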
# CHT allo act – human CHT allosteric activation; CHT-expressing cells, membrane potential dye, choline EC20; active compounds read high; LV-AA mutant CHT in HEK293 cells; B-score at 10 µM; 310,000 compounds, 0.49% hits;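 active = initial fluorescence not abnormally high and integrated response B-score, plate-corrected, over 3 SD above library mean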
# CHT activ conf – human CHT activation, confirmatory screen | shares compounds with CHT allo act | CHT-expressing cells, membrane potential dye fluorescence (FDSS); % of choline EC20–EC90 response window; HEK293 expressing CHT LV-AA mutant; choline added at its EC20 | activation, % at 10 µM | 2,500 compounds, 91% hits | AID 504833;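 active = primary screen active, with duplicate mean activation above negative control mean plus 3 SD, cut at about 11% in these data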
# HEK293 MP dye – counter-screen for CHT activators: effect in parental HEK293 cells; shares compounds with CHT allo act; membrane potential dye fluorescence (FDSS); measured after EC20 choline addition; ratio readout change at 10 µM, hits read low; 2,500 compounds, 62% hits; AID 623908;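 active = duplicate-averaged ratio beyond 3 SD from buffer wells, up or down, though filed actives are nearly all decreases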
# The depositor's hits bear a star; i = inactive; nt = not tested or not shown; ! = not confirmed by another sample.
SMILES,ANO1 block,ANO1 activ,CHT block,CHT allo act,CHT activ conf,HEK293 MP dye
CCCN(CCC)C(=O)c1oc2ccccc2c1NC(=O)Cc1cccc(OC)c1,i,i,i,15.6*,28.5*,i
CCN1CCN(C(=O)/C(=C/c2cccs2)NC(=O)c2ccc(C)c(C)c2)CC1,i,i,i,i,nt,nt
Cc1c(C)c2ccc(OC(C)C(=O)NCCCn3ccnc3)c(C)c2oc1=O (stereo unspecified),i,i,i,i,62.1*,-36.3*
CCCCN(CCCC)C(=O)CN(C)S(=O)(=O)c1ccc2c(c1)n(C)c(=O)c(=O)n2C,i,i,i,i,nt,nt
CCOc1ccccc1NC(=O)CSc1nnc(-c2ccco2)o1,i,i,i,15.7*,6.9,i
CCOC(=O)c1cc(-c2ccccc2)nc2c1c(C)nn2-c1ccccn1,i,i,i,8.59*,7.1,i
CCCCCCn1c2c(c(=N)c3c1CCC3)CCC2,i,i,i,8.16*,72.1*,-43.8*
COc1ccc(COC(=O)c2cc([N+](=O)[O-])ccc2N2CCOCC2)cc1F,i,i,i,9.41*,67.1*,i
CN(C)CCCNc1cc(-c2ccccc2)nc2cc(-c3cccc(F)c3)nn12,i,i,i,i,nt,nt
CCOC(=O)c1c(CSc2ccsc2)n(C)c2cc(Br)c(O)c(CN(C)C)c12,i,i,i,6.79*,40.3*,i
CC1(C)O[C@@H]2[C@H](O1)[C@@H](COS(=O)(=O)O)O[C@H]2n1cc(Br)c(=O)[nH]c1=O,nt,i,nt,nt,nt,nt
Cc1nn(CCCC(=O)NCCc2ccc(Cl)cc2)c(=O)c2nn(-c3ccccc3)c(C)c12,i,i,i,i,nt,nt
O=C(CSc1ccc2nnc(-c3cccnc3)n2n1)NCC1CCCO1 (stereo unspecified),i,i,i,i,11.2*,i
N#Cc1c(NCCN)nc(-c2ccco2)c2c1CCCC2,i,i,i,i,39.2*,-72.9*
CC(C)Nc1nnc(SCC(=O)Nc2sccc2C#N)s1,nt,i,nt,nt,nt,nt
O=C(c1ccco1)N1CCN(C(=O)c2cnn(-c3ccc(Cl)cc3)c2C2CCNCC2)CC1,i,i,i,i,nt,nt
Cc1cccc2c(=O)cc(C)n(CC(N)=O)c12,i,i,i,10.9*,67.5*,-78*
COc1ccccc1-n1c(-c2ccccc2)c[n+]2c1CCc1ccccc1-2,i,i,i,11.3*!,32.3*,i
C=CCN1C(c2ccc(OCC)cc2)=CS/C1=C(\C#N)c1nnc2n1CCCCC2,i,i,i,9.18*,26.0*,i
c1ccc(-c2nc(NCc3ccco3)c3ccccc3n2)nc1,i,i,i,7.02*,41.7*,-46.3*
COc1ccccc1OCC(O)Cn1c(=N)n(Cc2ccccc2)c2ccccc21 (stereo unspecified),i,i,i,9.55*,28.5*,i
O=C(N/N=C/c1ccc(OCc2ccccc2)cc1)c1ccco1,i,i,i,i,nt,nt
Cn1c(-c2ccccc2)c(C=O)c2ccccc21,i,i,i,i,nt,nt
N#CC1(Nc2ccccc2)C(=O)Nc2ccccc21 (stereo unspecified),i,i,i,i,nt,nt
CCCOc1ccc(C(=O)NNC(=S)NC(C)=O)cc1,i,i,i,i,nt,nt
CN(C)c1ccc(Nc2nc(N)c3ccccc3n2)cc1,i,i,i,7.44*,48.6*,-75.2*
CCOC(=O)CN1C(=O)S/C(=C/c2cc(C)n(C)c2C)C1=O,i,i,i,i,nt,nt
CC(NC(=O)CN(C)Cc1ccc(Br)cc1)c1ccccc1 (stereo unspecified),i,i,i,7.97*,16.6*,i
CCNC(=O)NC(=O)C(C)SCc1ccccc1C (stereo unspecified),i,i,i,i,nt,nt
